Assay outcomes: PubChem, several laboratories
A selection: hits, their analogues and other compounds. The true share with any hit is near 5.6%.
ALR inh – inhibitors of human ALR sulfhydryl oxidase, primary screen, biochemical, H2O2 detection, HRP-luminol luminescence, single point. FAD-linked sulfhydryl oxidase ALR (Homo sapiens), P55789. purified ALR, DTT oxidation. inhibition, % (test concentration not listed). 290,000 compounds, 3.8% hits;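 active means mean replicate inhibition above about 79%, with every replicate also reaching it, limit read from the data; inconclusive means only one of the two criteria met; inactive means mean below limit and not every replicate reaching it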
Target sequence (P55789 whole entry, looked up): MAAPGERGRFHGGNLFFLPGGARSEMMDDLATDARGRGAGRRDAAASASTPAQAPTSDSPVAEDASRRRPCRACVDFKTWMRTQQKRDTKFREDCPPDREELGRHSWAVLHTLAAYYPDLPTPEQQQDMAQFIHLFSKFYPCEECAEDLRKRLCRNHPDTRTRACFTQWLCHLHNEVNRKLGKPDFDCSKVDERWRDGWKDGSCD
PHOSPHO1 block – PubChem AID 1565; inhibition, % at 13.3 µM; recombinant PHOSPHO1, absorbance phosphatase assay; 290,000 compounds, 1.1% hits; in the data active means inhibition above about 60%
Target sequence (Q8TCT1 whole entry, looked up): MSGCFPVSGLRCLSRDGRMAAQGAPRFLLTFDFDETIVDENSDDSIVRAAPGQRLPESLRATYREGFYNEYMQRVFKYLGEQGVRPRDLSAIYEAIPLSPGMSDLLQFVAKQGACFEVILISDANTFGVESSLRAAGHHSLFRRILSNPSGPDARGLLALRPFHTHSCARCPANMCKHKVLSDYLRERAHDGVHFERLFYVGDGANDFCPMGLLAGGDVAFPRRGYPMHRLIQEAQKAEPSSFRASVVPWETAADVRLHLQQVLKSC
Cardio protect – cardioprotection against H2O2-induced cell death, primary screen, uHTS, H9c2 cells, ATPLite luminescence. protection from H2O2 cell death, % at 20 µM. H9c2 cardiomyocytes, H2O2 injury protection, 2 h. 360,000 compounds, 0.63% hits;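 active means compounds giving at least 50% protection of heart cells from peroxide-induced death in the single-dose screen, raw or plate-pattern-corrected value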;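 further: 0% = DMSO wells with peroxide and 100% = DMSO wells without peroxide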
PfGluPho inh – PfG6PD enzyme inhibitors, primary screen, biochemical, fluorescence intensity, uHTS | AID 504690, 2011 | inhibition, % at 20 µM | 350,000 compounds, 0.78% hits | PfGluPho enzyme, NADPH resazurin-diaphorase fluorescence | glucose-6-phosphate dehydrogenase-6-phosphogluconolactonase (Plasmodium falciparum 3D7);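 active means inhibition reaching at least a set limit at 20 µM in the primary screen, cut at about 59% in these data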;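 further: 0% = DMSO wells with substrate and 100% = DMSO wells lacking glucose-6-phosphate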
M18AAP inhibitor – PfM18AAP inhibitors, malaria aminopeptidase, primary screen, biochemical, QFRET, recombinant enzyme; H-Glu-NHMec fluorogenic cleavage; inhibition, % at 7.35 µM; 290,000 compounds, 1.2% hits; AID 1822, 2009;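 active means inhibition above the campaign mean inhibition over all tested compounds plus 3 SD, cut at about 28% in these data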;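 further: 0% = plate median of test compound wells and 100% = 2 mM ZnCl2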
PfG6PD confirm – PfG6PD inhibitors, hit retest, confirmation, biochemical, fluorescence intensity, single concentration; shares compounds with PfGluPho inh; recombinant PfGluPho, NADPH-diaphorase-resazurin fluorescence; inhibition, % at 20 µM; 2,400 compounds, 34% hits;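 active means inhibition of at least 50% at 20 µM in any single replicate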;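 further: 0% = DMSO with substrate and 100% = DMSO lacking glucose-6-phosphate substrate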
Diaphorase 10uM – diaphorase inhibitors and chemical oxidizers, confirmation, counter-screen for P. falciparum G6PD inhibitor project, biochemical, fluorescence intensity, 10 µM NADPH. diaphorase-coupled resazurin reduction, NADPH 10 uM. shares compounds with PfGluPho inh. AID 504862, 2011. 820 compounds, 39% hits. inhibition, % at 20 µM;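 active means average inhibition reaching 50% or more with the compound at 20 µM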;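 further: resorufin red fluorescence formed as diaphorase reduces resazurin using NADPH; 0% = DMSO with enzyme and 100% = DMSO without enzyme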
Diaph ctr 30uM – diaphorase inhibitors and chemical oxidizers, confirmation, counter-screen for P. falciparum G6PD inhibitor project, biochemical, fluorescence intensity, 30 µM NADPH. shares compounds with PfGluPho inh. Diaphorase/resazurin coupled assay, resorufin fluorescence. inhibition, % at 20 µM. 820 compounds, 29% hits;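 active means inhibition averaging 50% or more, tested at 20 µM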;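 further: 0% = DMSO with enzyme and 100% = DMSO wells lacking diaphorase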
Starred values were filed as active, the others as inactive.

COc1ccc2nc(NC(=S)N(C)C)sc2c1 was read as ALR inh 73, PHOSPHO1 block 95*, Cardio protect -7, PfGluPho inh 70*, M18AAP inhibitor 16 and PfG6PD confirm 13.
O=C1NC(C(=O)O)=CC(c2ccc([N+](=O)[O-])cc2)N1 (stereo not given) was read as ALR inh 78*, PHOSPHO1 block 4, Cardio protect 5, PfGluPho inh 65*, M18AAP inhibitor 12 and PfG6PD confirm 18.
For O=C(c1ccco1)N(Cc1ccc2c(c1)OCO2)Cc1cc2cc3c(cc2[nH]c1=O)OCO3 the results were ALR inh -1, PHOSPHO1 block 24, Cardio protect 2, PfGluPho inh -11 and M18AAP inhibitor -10.
For COCCNc1nc2c(-c3cccc(C(F)(F)F)c3)nnn2c2ccccc12 the results were ALR inh 6, PHOSPHO1 block 7, Cardio protect -17, PfGluPho inh 1 and M18AAP inhibitor 1.
Screening O=[N+]([O-])c1c(Nc2ccc(O)cc2)cc(Cl)c2nonc12 returned ALR inh 47, PHOSPHO1 block 18, Cardio protect -21, PfGluPho inh 60*, M18AAP inhibitor -23 and PfG6PD confirm 23.
For CCc1cc2c(=O)c(-c3nc(C)cs3)coc2cc1O the results were ALR inh -6, PHOSPHO1 block 24, Cardio protect -3, PfGluPho inh 76*, M18AAP inhibitor -2 and PfG6PD confirm 30.
For CN(CC(=O)Nc1ccc(Cl)cc1)C(=O)C1CCCC1 the results were Cardio protect -1 and PfGluPho inh 10.
`CCOC(=O)N1CCN(c2cc(NCCO)c([N+](=O)[O-])c3nonc23)CC1` gave PHOSPHO1 block 33, Cardio protect 8, PfGluPho inh 15 and M18AAP inhibitor 2.
`Cc1ccc(S(=O)(=O)Nc2c(O)ccc3ccccc23)cc1` gave ALR inh 88*, Cardio protect -12, PfGluPho inh 81* and PfG6PD confirm 47.
Screening CCOc1ccccc1NC(=O)CCCc1nc2ccccc2c(=O)[nH]1 returned ALR inh -5, PHOSPHO1 block 29, Cardio protect 7, PfGluPho inh 67*, M18AAP inhibitor 2, PfG6PD confirm 53*, Diaphorase 10uM 39 and Diaph ctr 30uM 36.
`COC(=O)CSc1nnc(-c2ccccn2)n1Cc1ccco1` gave ALR inh 4, PHOSPHO1 block 5, Cardio protect 2, PfGluPho inh -10 and M18AAP inhibitor -11.
Screening Cc1ccc(CSCC(=O)N/N=C/c2sccc2C)cc1 returned ALR inh -6, PHOSPHO1 block 12, Cardio protect -5, PfGluPho inh 78*, M18AAP inhibitor 0, PfG6PD confirm 52*, Diaphorase 10uM 63* and Diaph ctr 30uM 54*.
`Cc1ccc(-c2csc(NC(=O)/C=C/c3ccco3)c2C(=O)O)cc1` gave ALR inh 97*, PHOSPHO1 block 19, Cardio protect -4, PfGluPho inh 93*, M18AAP inhibitor 1, PfG6PD confirm 58*, Diaphorase 10uM 58* and Diaph ctr 30uM 59*.
Screening COc1cnn(-c2ccc(C)cc2)c(=O)c1SCc1ccccc1 returned ALR inh -7, PHOSPHO1 block 81*, Cardio protect 3, PfGluPho inh 66*, M18AAP inhibitor 3 and PfG6PD confirm 3.
CC(C)=CCn1c2ccc(NC(=S)NC3CC3)cc2c(=O)n1C was read as Cardio protect -6.
Screening Cc1ccc(Nc2nnc(SCC(=O)c3ccc(O)cc3O)s2)cc1 returned ALR inh 3, PHOSPHO1 block -50, Cardio protect 0, PfGluPho inh 68*, M18AAP inhibitor 8 and PfG6PD confirm 33.
For COc1ccc(/C(C)=N/NC(=O)Cn2nc([N+](=O)[O-])cc2C)cc1 the results were ALR inh 2, PHOSPHO1 block 7, Cardio protect 0, PfGluPho inh -4 and M18AAP inhibitor 1.
For Nc1ccccc1SC(CC(=O)c1ccccc1)c1ccccc1 (stereo not given) the results were Cardio protect -3 and PfGluPho inh 39.
Screening COc1cc(C(=O)O/N=C2/C=C(C)C(=O)C=C2C)cc(OC)c1OC returned ALR inh 26, PHOSPHO1 block 4, Cardio protect -1, PfGluPho inh 61*, M18AAP inhibitor -1, PfG6PD confirm 57*, Diaphorase 10uM 27 and Diaph ctr 30uM 8.
CC(=O)NC(c1ccc(F)c(F)c1)c1nc(-c2cccs2)cs1 (stereo not given) was read as Cardio protect -8.
CC(C)N1CCN(S(=O)(=O)c2ccccc2)c2ccccc21 was read as Cardio protect -8, PfGluPho inh 95* and PfG6PD confirm 38.
For COc1cc(NS(=O)(=O)c2cc3[nH]c(=O)c(=O)[nH]c3cc2C)cc(OC)c1OC the results were PHOSPHO1 block 2, Cardio protect 0, PfGluPho inh 63*, M18AAP inhibitor 23 and PfG6PD confirm 0.
For COc1cc([N+](=O)[O-])ccc1NC(=O)NCc1ccccn1 the results were ALR inh -6, PHOSPHO1 block 13, Cardio protect -1, PfGluPho inh 12 and M18AAP inhibitor 0.
For CCn1c(=O)cc(SCC(=O)NCCCN2CCC(C)CC2)c2ccccc21 the results were ALR inh -5, PHOSPHO1 block 40, Cardio protect 1, PfGluPho inh 12 and M18AAP inhibitor 8.
For O=C(Nc1ccc(N2CCCCC2)c(Cl)c1)c1ccc2c(c1)OCCO2 the results were ALR inh 1, PHOSPHO1 block 10, Cardio protect -17, PfGluPho inh 99*, M18AAP inhibitor 2 and PfG6PD confirm -6.
`N#CC(CCc1ccccc1[N+](=O)[O-])(CCc1ccccc1[N+](=O)[O-])C(N)=O` gave Cardio protect -1 and PfGluPho inh 14.
For Nc1[nH]c(=O)[nH]c(=O)c1N=Cc1ccccc1 the results were Cardio protect -1, PfGluPho inh 131*, PfG6PD confirm 98*, Diaphorase 10uM 16 and Diaph ctr 30uM 3.
COc1ccc(Cl)cc1NC(=O)CN(C)C(=O)Cn1cnc2c1c(=O)n(C)c(=O)n2C was read as ALR inh -15, Cardio protect 4 and PfGluPho inh 0.
